Common to all, as to assay: NCI-60 one-dose screen, 48 h (100 = growth as untreated, 0 = no growth, -100 = all killed)
Common to all, as to settings: 10 µM unless noted

In assay [1] the test system is NCI-H23 lung.
The test system of assay [2] is NCI-H322M lung.
Assay [3] deals with HOP-62 NSCLC.
Assay [4] deals with NCI-H460 lung.
In assay [5] the test system is HOP-92 NSCLC.
Assay [6] has as its system NCI-H522 lung.
In assay [7] the test system is A549/ATCC NSCLC.
The subject of assay [8] is 786-0 renal.
Assay [9] relates to DU-145 prostate.
The test system of assay [10] is K-562 leukemia.
Assay [11] deals with MALME-3M melanoma.
Assay [12] concerns MDA-MB-231 breast.
For assay [13], the system named is RXF 393 renal.
The test system of assay [14] is SF-268 CNS.
The test system of assay [15] is SF-295 CNS.
Assay [16] deals with SF-539 CNS.
Assay [17] concerns UACC-257 melanoma.
Assay [18] concerns M14 melanoma.
In assay [19] the test system is HCT-15 colon.

This note sets out measurements from PubChem BioAssay (NCI).

The panel holds about 83,000 compounds, 20% with a hit somewhere; the sample as a whole holds those more often.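 A percent growth of 40 corresponds to 60% growth inhibition; 0 means no net growth; -100 means all cells died. Active threshold: below 10.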 Unmarked numbers belong to inactive results. Activity calls are given as the source filed them.

As to `COc1cc2nc(NC3CCC3)nc(NC3CCN(C(C)C)CC3)c2cc1OC`, the growth in assay [1] is 92.2%; in [2], 89.2%; in assay [3], 81.5%; in [4], 58.3%; in assay [5], 26%; in [6], 30.7%. Besides, the growth was 4.73% (active) in assay [7]; 68% in [8]; 57.1% in assay [9]; 0.162% (active) in assay [10]; -4.44% (active) in assay [11]; -2.38% (active) in assay [12]. Further, the growth was -16.9% (active) in [13]; 77.9% in assay [14]; 96.6% in assay [15]; 5.1% (active) in assay [16]; -59.9% (active) in [17]; -65.8% (active) in assay [18]. The growth in [19] is 67.7%.

Consider `C[C@@H](C(=O)NCCCC#Cc1cnc(Nc2ccc(C#N)cc2)nc1NC1CC1)N(C)C(=O)/C=C/CN(C)C`, for which the growth in [1] was 22.8%; in assay [2], 63%; in [3], 44.2%; in assay [4], 15.3%; in assay [5] it was 107%; in assay [6] it was 59.1%. Further, the growth is 32.8% in assay [7]; 39.8% in assay [8]; 38.4% in [9]; 14.1% in [10]; 22.5% in assay [11]; 77.8% in [12]. The growth was -1.36% (active) in [13]; 48.4% in [14]; 25.9% in assay [15]; 9.99% (active) in [16]; 40.2% in [17]; 26.7% in assay [18]. Moreover, the growth in assay [19] was 29.9%.

In the case of `O=C(/C=C/c1ccc(F)cc1)c1ccc(Nc2nc(NCCO)nc(Nc3ccc(Cl)cc3)n2)cc1`, the growth in [1] is 89.1%; in [2], 93.1%; in assay [3] it was 80.8%; in assay [4] it was 61.6%; in assay [5] it was 87.8%; in assay [6], 81.1%. The growth is 51.1% in [7]; 69.8% in [8]; 84.6% in assay [9]; 45.4% in assay [10]; 96.6% in [11]; 71.9% in [12]. Also, the growth in [13] was 51.2%; in assay [14], 71.9%; in [15] it was 91%; in assay [16] it was 74.4%; in assay [17] it was 99.5%; in assay [18], 83.3%. In addition, in assay [19], the growth is 26.7%.

`CCCCN1CCN(c2ccc3nc(-c4ccc5nc(-c6ccc(C(F)(F)F)cc6)[nH]c5c4)[nH]c3c2)CC1`: the growth is -85.1% (active) in [1]; -94.1% (active) in assay [2]; -78.5% (active) in assay [3]; -79.9% (active) in [4]; -13.5% (active) in assay [5]; -38.2% (active) in assay [6]. For the same compound, the growth in [7] is -71.9% (active); in assay [8], -84.9% (active); in assay [9], -95.5% (active); in [10], -65.8% (active); in [11] it was -74.2% (active); in [12], -88.9% (active). For the same compound, the growth in [13] was -82% (active); in assay [14], -71.8% (active); in assay [15], -84% (active); in [16], -92.8% (active); in assay [17] it was -16.2% (active); in [18] it was -63.5% (active). The growth in assay [19] was -79% (active).

With `CNC(=O)c1cc(Oc2ccc(CC(=O)Nc3cc(C(C)(C)C)cn3C)cc2)ccn1`, the growth in assay [1] is 50.2%; in assay [2], 93%; in assay [3] it was 56%; in assay [4], 74.8%; in assay [5], 84%; in [6], 75.1%. Also, the growth in assay [7] was 68.9%; in assay [8] it was 89.7%; in assay [9], 93.9%; in assay [10], 35.5%; in [11] it was 50.6%; in [12], 67.8%. For the same compound, the growth was 105% in [13]; 86.4% in assay [14]; 45.4% in assay [15]; 68.3% in assay [16]; 56.5% in assay [17]; 84.7% in assay [18]. The growth in assay [19] was 93.8%.

`COc1ccc(/C(C#N)=C/c2nc3c(N4CCOCC4)nc(Cl)nc3n2C)cc1OC`: the growth in assay [1] was 24%; in [2], 29.9%; in assay [3], 25.3%; in assay [4], -15.2% (active); in assay [5], -12.2% (active); in [6] it was -28.4% (active). The growth in assay [7] was 21.1%; in assay [8] it was -61.5% (active); in assay [9] it was 8.07% (active); in assay [10] it was 0.867% (active); in [11] it was 32.7%; in assay [12], 9.29% (active). Also, the growth in assay [13] was -67.5% (active); in [14], 14.5%; in [15] it was -6.46% (active); in assay [16] it was -26.5% (active); in assay [17], 16.2%; in assay [18], -49.1% (active). Besides, the growth in [19] is -40.8% (active).

On to `COc1cc(/C=C/C(=O)c2ccc(Nc3nc(NCCO)nc(N4CCOCC4)n3)cc2)cc(OC)c1OC`, for which the growth was 15.7% in assay [1]; 30.9% in [2]; 34.3% in assay [3]; -20.8% (active) in [4]; 39.7% in [5]; 24.1% in [6]. Further, the growth in assay [7] is 14.4%; in assay [8], 16.9%; in assay [9] it was 17.9%; in assay [10], 10.7%; in [11], 40%; in [12] it was 32.9%. Also, the growth is 6.75% (active) in assay [13]; 17.5% in assay [14]; 66.6% in [15]; -5.44% (active) in [16]; 48.8% in [17]; 26.8% in assay [18]. The growth in [19] is 2.16% (active).

With `CCCN1CCN(c2ccc3nc(-c4ccc5nc(-c6cc(OC)ccc6OC)[nH]c5c4)[nH]c3c2)CC1`, the growth in assay [1] was 103%; in [2], 115%; in [3], 117%; in assay [4] it was 100%; in assay [5] it was 110%; in assay [6] it was 113%. In addition, the growth is 115% in assay [7]; 101% in assay [8]; 114% in assay [9]; -45.3% (active) in [10]; 139% in [11]; 107% in assay [12]. In addition, the growth was 93.3% in assay [13]; 106% in assay [14]; 104% in assay [15]; 96.2% in assay [16]; 110% in assay [17]; 111% in assay [18]. Also, in assay [19], the growth was 62.1%.
